M1 antag: human CHRM1 antagonism; P11229; CHO-K1 hM1, Fluo-8 calcium fluorescence, ACh EC80 antagonist; inhibition, % at 3 µM; 360,000 tested, 1.3% active; AID 588852;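 active = percent inhibition above its own plate's cutoff, namely the mean of that plate's compound wells plus 3 SD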;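 note: peak over basal fluorescence ratio during 140 s after agonist addition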
Target sequence (P11229 whole entry, looked up): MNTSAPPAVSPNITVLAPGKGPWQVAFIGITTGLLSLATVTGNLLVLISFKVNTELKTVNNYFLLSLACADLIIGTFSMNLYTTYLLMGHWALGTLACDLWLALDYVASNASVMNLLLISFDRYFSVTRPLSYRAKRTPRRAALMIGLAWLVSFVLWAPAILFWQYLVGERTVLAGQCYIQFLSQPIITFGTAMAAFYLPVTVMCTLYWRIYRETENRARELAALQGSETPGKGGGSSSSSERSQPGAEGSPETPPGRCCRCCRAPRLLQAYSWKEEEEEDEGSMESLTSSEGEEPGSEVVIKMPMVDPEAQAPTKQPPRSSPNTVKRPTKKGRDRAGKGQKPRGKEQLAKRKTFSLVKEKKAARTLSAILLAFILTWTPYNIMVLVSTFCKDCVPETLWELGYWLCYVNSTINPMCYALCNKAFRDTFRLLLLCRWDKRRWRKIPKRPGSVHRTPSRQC
CHRM1 agonist: agonists of human M1 muscarinic receptor; P11229; CHO-K1 hM1, Fluo-8 calcium fluorescence, agonist mode; 0% DMSO, 100% acetylcholine EC100; activation, % at 3 µM; 360,000 tested, 0.33% active;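 active = activation above the run's mean compound activation plus 3 SD, cut at about 16% in these data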;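 note: peak over basal fluorescence ratio within a 140 s kinetic read after compound addition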
CHO-K1 Ca PAM: M1 PAM counterscreen hit in parental CHO-K1 cells | ATP EC20, Fluo-8 calcium fluorescence; 0% at ATP EC20, 100% at ATP max | activation, % at 3 µM | 360,000 tested, 0.02% active | AID 602247;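 active = activation above the run cutoff, the mean activation of all test compounds plus 3 SD, cut at about 40% in these data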;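 note: peak over basal fluorescence ratio in a 140 s read after ATP addition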
M1 PAM: human CHRM1 positive allosteric modulation. CHO-K1 hM1, Fluo-8 calcium fluorescence, ACh EC20; 0% = ACh EC20, 100% = maximal ACh. P11229. 360,000 tested, 0.088% active. AID 588819. activation, % at 3 µM; in the data active = activation above about 19%, passing the limit was not always enough
CHO-K1 Ca antag: M1 antagonist counterscreen hit in parental CHO-K1 cells. ATP-induced calcium, Fluo-8 fluorescence. inhibition, % at 3 µM. 360,000 tested, 0.6% active;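 active = inhibition above a per-plate cutoff, the plate's mean sample inhibition plus 3 SD, cut at about 24% in these data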
CHO-K1 Ca ag: nonselective activator or artifact in parental CHO-K1 cells; Fluo-8 calcium fluorescence; scaled to maximal ATP response, vehicle zero; activation, % at 3 µM; 360,000 tested, 0.48% active; in the data active = activation above about 15%;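 note: untransfected CHO-K1 host cells lacking M1 receptor as counterscreen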
Each line names hits and unclear results; the compound was inactive in the other large screens. Only some compounds are listed: those with a hit (about 2.3% of all), similar ones and a draw of the others.

CC(C)CC(NS(=O)(=O)OCC(Cl)(Cl)Cl)c1ccccc1 (stereo unspecified)	M1 antag 35
Cc1ccc(NC(=O)CCS(=O)(=O)c2ccccc2)cc1S(=O)(=O)N1CCCCCC1	none
COc1cccc(CNc2nc(NCC3CC3)nc3ccsc23)c1OC	none
CCOC(=O)C(=O)NC1CC=CCC1c1ccc2c(c1)OCO2 (stereo unspecified)	none
CCC1Sc2ccc(S(=O)(=O)Nc3ccc(OC)c(OC)c3)cc2NC1=O (stereo unspecified)	CHO-K1 Ca antag 34
COc1ccccc1CCNC(=O)C(=O)NCC1OCCCN1S(=O)(=O)c1ccc(F)cc1C (stereo unspecified)	none
Cc1ccc(C)c(N2CCN(C(=O)C3CCCN(S(=O)(=O)c4cnc[nH]4)C3)CC2)c1 (stereo unspecified)	none
COc1ccc(CNC(=O)Cc2nn(C)c(=O)c3ccccc23)cc1	CHO-K1 Ca antag 24
O=C(CSc1nc(=O)n(CCCN2CCOCC2)c2c1CCCC2)Nc1ccc(F)cc1	M1 antag 31
Oc1ccc2ccccc2c1Br	CHO-K1 Ca antag 24.4
COc1ccc(CCNC(=O)c2ccc3c(c2)N(Cc2ccccc2)CCS3)cc1OC	M1 antag 39
Cn1cccc1C(=O)NCC(c1ccc(F)cc1)N1CCOCC1 (stereo unspecified)	M1 PAM 26.5
CCC1CCCCN1CCCNS(=O)(=O)c1ccc2c(c1)oc(=O)n2C (stereo unspecified)	none
O=C(Nc1cccc(NC(=O)c2ccccc2Cl)c1)c1ccc([N+](=O)[O-])o1	CHO-K1 Ca ag 17
CC(C)(C)n1nnnc1C(c1ccccc1)N1CCN(C/C=C/c2ccccc2)CC1 (stereo unspecified)	M1 antag 63
CCOC(=O)c1sc(NC(=O)Nc2ccc(Cl)cc2)cc1C	M1 antag 52, CHO-K1 Ca antag 46
CCCCCCCOC(=O)C[N+](C)(C)CCOC1CC2CCC1(C)C2(C)C (stereo unspecified)	CHO-K1 Ca ag 27
Cc1cccc(C)c1-n1nnnc1C(c1ccnc2ccccc12)N1CCN(C/C=C/c2ccccc2)CC1 (stereo unspecified)	none
COCCCn1nnnc1SCC(=O)Nc1nc2ccccc2s1	none
O=C(c1ccc2c3c(cccc13)CC2)C1CCCN(Cc2ccncc2)C1 (stereo unspecified)	none
Cc1cccc(CN2C(=O)/C(=C\c3ccc(C(=O)NCCN4CCOCC4)cc3)Sc3ccccc32)c1	M1 antag 33
COc1cccc2c1O/C(=N\O)C(C(=O)Nc1cccc(Br)c1)C2 (stereo unspecified)	none
CC(Sc1ccc(Cl)cc1)C(=O)Nc1ccc(S(=O)(=O)N2CCOCC2)cc1 (stereo unspecified)	CHRM1 agonist 22.4
O=C(Nc1cccc(-c2cnc3ccccc3n2)c1)c1cccc(NC(=O)c2ccco2)c1	M1 antag 35.0, CHO-K1 Ca antag 31.2
Cc1c(NC(=O)c2ccc(S(=O)(=O)N3CC(C)OC(C)C3)cc2)c(=O)n(-c2ccccc2)n1C (stereo unspecified)	CHO-K1 Ca antag 32
CCOc1ccccc1-c1c2cc(O)c(=O)cc-2oc2cc(O)c(O)cc12	CHRM1 agonist 17, CHO-K1 Ca ag 17
CCCCCCNCc1ccc(Br)cc1	CHRM1 agonist 16
COc1ccc(/C=N/NC(=O)c2ccc(CN3c4cccc5cccc(c45)S3(=O)=O)cc2)cc1	CHRM1 agonist 16.2
NS(=O)(=O)c1ccc(-c2ccc(/C=N/Nc3ccc(C(=O)O)cc3)o2)cc1	none
COc1cccc(OCCCCN2CCCCC2)c1	none
O=C(NC1CCCCC1)N1CCN(c2ccc([N+](=O)[O-])cc2)CC1	M1 antag 27.2
CN(C)Cc1ccccc1Cc1ccccc1	none
CC1(C(=O)Nc2ccc(Cl)c(Cl)c2)CCN1C(=O)Cc1cccc2ccccc12 (stereo unspecified)	none
CCOC(=O)c1cccc(N/C=C/C(=O)c2ccc(OC)c(OC)c2)c1	M1 antag 29
CCN1CCN(C(=O)c2ccc3c(c2)N(Cc2ccc(F)cc2)C(=O)c2ccccc2S3=O)CC1 (stereo unspecified)	none
Cc1ccccc1OCC(=O)NCCCNC(=O)c1ccncc1	M1 PAM 28
C#CCOCCOCCOCCNc1nc(N2CCN(C(=O)CCCCCCCCCCNC(=O)[C@@H](CCC(=O)O)n3cc(CCCCCN)nn3)CC2)nc(N2CCN(C(=O)CCCCCCCCCCNC(=O)[C@H]([C@@H](C)CC)n3cc(CCCCCN)nn3)CC2)n1	CHRM1 agonist 18
O=C(O)c1cccc(CN2C(=O)c3ccccc3C2=O)c1	none
COCc1cc(C)nc2sc3c(=O)n(Cc4ccco4)nnc3c12	CHO-K1 Ca antag 26
COc1ccccc1NS(=O)(=O)c1cccc(NC(=O)Nc2ccc(Cl)cc2)c1	M1 antag 44, CHO-K1 Ca antag 38
O=C(C1CCCN(S(=O)(=O)c2cccs2)C1)N1CCN(C2CCCCC2)CC1 (stereo unspecified)	M1 antag 17
Nc1ncn(C(=S)Nc2ccccc2)n1	none
CC1(C)Oc2ccc3ccc(=O)oc3c2/C(=C/Nc2ccc(O)cc2)C1=O	none
O=C(CN1CCOCC1)NN=C(c1ccccc1)c1ccccc1	none
CC(C)c1ccc(/C=C/C(=O)NC(=S)Nc2ccc(CN3CCOCC3)cc2)cc1	M1 antag 48
COc1ccc(CCNc2nc(C)nc3c2oc2ccccc23)cc1OC	none
CC(=O)Nc1ccc(/C=C2\CCc3ccccc3C2=O)cc1	none
CC(=O)c1cccc(NC(=O)NCCc2c[nH]c3ccccc23)c1	none
Cc1[nH]c2ccccc2c1C(=O)C(=O)NCc1ccco1	none
CCC(=O)Nc1nnc(SCCN2CCOCC2)s1	M1 antag 32.7
CC(=O)c1ccc(N2C(=NC(=O)CCc3ccccc3)SC3CS(=O)(=O)CC32)cc1 (stereo unspecified)	none
Cn1c2ccccc2c(=O)c2ccc(C#CC3(O)CCCCC3)cc21	M1 antag 39.2
COc1ccc2c(c1)nc(-c1cccc(Br)c1)c(=O)n2C(c1ccccn1)c1nc2ccccc2[nH]1 (stereo unspecified)	none
O=C(NC1CCCC1)C(c1cccnc1)N(C(=O)c1ccco1)c1ccc(F)cc1 (stereo unspecified)	none
CCOC(=O)C1=CCN(S(=O)(=O)c2ccc(C)cc2)C1c1cccc(Br)c1 (stereo unspecified)	CHO-K1 Ca antag 28.6
CCCn1c(NC(=O)c2ccc(Cl)c(S(=O)(=O)N3CCCC3)c2)nc2ccccc21	M1 antag 35.1
COc1cc(OC)cc(-c2c(C#Cc3ccsc3)c3cc(-c4ccc5c(c4)OCCO5)ccc3n2C)c1	none
